Reference: PubChem BioAssay (Tox21)
Where “and” joins values, the source holds several entries; their conditions need not be identical. Identical values can stand only once. Records with an inconclusive call do not appear. Where a structure was tested more than once in an assay, its records may differ in their call. Calls of active or inactive are those of the source. Unless noted, calls come from the whole dose curve; as a rule, active = well fitted curve in the direction sought with a large enough effect in the repeat runs; inconclusive = weak or mixed curves; inactive = no such curve, though single readings can be large; an effect the other way counts as inactive or inconclusive.

Columns and labels:
[1] = qHTS assay to identify small molecule antagonists of the sonic hedgehog signaling (Shh) pathway (AID 1259369; calls by dose curve; note: nearly all actives have a fitted effect of over 45% in size; note: potency is the fitted concentration of half-maximal effect)
How it was run: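 Screening used 3T3Gli1-Luc cells at 2,000 per well, compounds delivered in DMSO, and conditioned medium as agonist stimulus; plates incubated 24hr at 37 C and 5% CO2 before a 30min luciferase step.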

[2] = target: Estrogen receptor beta (Homo sapiens) (UniProt Q92731); experiment: qHTS assay to identify small molecule agonists of the estrogen receptor beta (ER-beta) signaling pathway (AID 1259377; active = well fitted activation curve with a large enough effect in the signal ratio in the repeat runs, not every such curve was filed as active; the % refers to the signal ratio)
Chain of Estrogen receptor beta (Homo sapiens) (Q92731 whole entry, looked up, the tested form may be a part): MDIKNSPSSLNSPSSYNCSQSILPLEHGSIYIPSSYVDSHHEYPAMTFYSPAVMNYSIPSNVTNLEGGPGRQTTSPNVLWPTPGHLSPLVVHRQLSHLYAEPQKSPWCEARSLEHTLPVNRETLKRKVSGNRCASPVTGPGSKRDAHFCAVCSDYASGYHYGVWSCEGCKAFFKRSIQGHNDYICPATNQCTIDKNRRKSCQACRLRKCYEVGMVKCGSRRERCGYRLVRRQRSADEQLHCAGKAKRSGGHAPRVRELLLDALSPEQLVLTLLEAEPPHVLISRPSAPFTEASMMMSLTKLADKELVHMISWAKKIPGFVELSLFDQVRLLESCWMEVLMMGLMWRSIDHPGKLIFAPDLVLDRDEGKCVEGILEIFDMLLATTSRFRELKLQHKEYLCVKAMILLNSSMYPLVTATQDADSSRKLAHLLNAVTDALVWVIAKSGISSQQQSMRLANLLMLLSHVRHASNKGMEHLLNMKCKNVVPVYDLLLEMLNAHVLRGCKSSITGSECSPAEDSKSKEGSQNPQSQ
How it was run: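 Agonist mode cell assay in GripTite HEK293T cells expressing an ER-beta fusion that drives beta-lactamase from an Upstream Activator Sequence; 16 hr compound exposure at 37C, then 2 h LiveBLAzer B/G FRET substrate at room temperature, fluorescence read-out.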

[3] = target: Estrogen receptor beta (Homo sapiens) (UniProt Q92731); experiment: qHTS assay to identify small molecule antagonists of the estrogen receptor beta (ER-beta) signaling pathway (AID 1259378; active = well fitted inhibition curve with a large enough effect in the signal ratio in the repeat runs, not every such curve was filed as active; the % refers to the signal ratio)
How it was run: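 ER-beta-UAS-bla HEK293T (GripTite) cells in 2% charcoal-stripped FBS medium were preincubated 6 hr at 37C, dosed with compound, then stimulated with 1 nM E2 (final) for 16 hr; beta-lactamase reporter read by B/G FRET fluorescence after 2 hr substrate loading.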

[4] = qHTS assay to identify small molecule agonists of the androgen receptor (AR) signaling pathway in the presence of an antagonist - cell viability counter screen (AID 1259379);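 note: MDA-kb2 human breast cancer cells carrying an MMTV luciferase reporter; series mostly up to about 92 µM; nearly all actives have a fitted effect of over 25% in size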
How it was run: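 In MDA-kb2 cells (human breast carcinoma, MMTV-luciferase), compounds at 15 concentrations plus 3.0uM nilutamide; 16 hr, 37C, 0% CO2; CellTiter-Fluor fluorescence read for viability.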

[5] = qHTS assay to identify small molecule agonists of the estrogen receptor beta (ER-beta) signaling pathway - cell viability counter screen (AID 1259380); note: nearly all actives have a fitted effect of over 30% in size; note: potency is the fitted concentration of half-maximal effect
How it was run: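 Viability of ER-beta-UAS-bla HEK293T cells was determined by CellTiter-Glo luminescence following 16 hr treatment with test compounds at 37C.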

[6] = qHTS assay to identify small molecule antagonists of the estrogen receptor beta (ER-beta) signaling pathway - cell viability counter screen (AID 1259382); note: series mostly up to about 92 µM; nearly all actives have a fitted effect of over 55% in size
How it was run: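 Tox21 10K library tested in qHTS format on ER-beta-bla HEK293T cells stimulated with 1nM E2; 16 hr treatment at 37C. Same-well CellTiter-Glo luminescence served as the cell viability measure.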

[7] = target: Estrogen receptor (Homo sapiens) (UniProt P03372); experiment: qHTS assay to identify small molecule agonists of the estrogen receptor alpha (ER-alpha) signaling pathway in the presence of an antagonist (AID 1259383; calls by dose curve; note: nearly all actives have a fitted effect of over 15% in size; note: potency is the fitted concentration of half-maximal effect; for activation: top concentration of the series differs between compounds)
Chain of Estrogen receptor (Homo sapiens) (P03372 whole entry, looked up): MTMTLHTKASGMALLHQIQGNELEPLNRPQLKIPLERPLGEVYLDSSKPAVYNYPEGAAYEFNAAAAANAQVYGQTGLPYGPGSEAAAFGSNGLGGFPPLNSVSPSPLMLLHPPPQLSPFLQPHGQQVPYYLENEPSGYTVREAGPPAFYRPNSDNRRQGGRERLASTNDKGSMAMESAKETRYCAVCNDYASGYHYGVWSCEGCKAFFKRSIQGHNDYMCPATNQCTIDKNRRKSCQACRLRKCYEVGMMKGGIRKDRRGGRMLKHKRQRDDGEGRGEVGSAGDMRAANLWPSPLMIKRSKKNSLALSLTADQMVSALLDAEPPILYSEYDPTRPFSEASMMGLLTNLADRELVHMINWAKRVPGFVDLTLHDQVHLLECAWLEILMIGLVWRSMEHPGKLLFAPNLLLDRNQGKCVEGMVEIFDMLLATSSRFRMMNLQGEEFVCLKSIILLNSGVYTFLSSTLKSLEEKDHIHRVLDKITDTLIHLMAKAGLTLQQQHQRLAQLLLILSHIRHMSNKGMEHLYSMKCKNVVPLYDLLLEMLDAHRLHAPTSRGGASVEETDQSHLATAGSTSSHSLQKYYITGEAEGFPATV
How it was run: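 In VM7Luc4E2 cells, 4,000 per well, compounds at 15 concentrations were co-incubated 22hr at 37C with 10.0nM final ICI-182,780. Luminescence from the stably transfected 4×ERE-luciferase reporter was recorded 30min after ONE-Glo addition.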

[8] = qHTS assay to identify small molecule agonists or antagonists of the thyroid stimulating hormone receptor (TSHR) signaling pathway - wild type cell line counter screen (AID 1259384; calls by dose curve)
How it was run: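 Wild-type HEK293 cells were plated 18 h at 37 C/5% CO2, pin-dosed with compound plus Ro20-1724 medium, held 30 min at room temperature, then given cAMP-d2 and anti-cAMP-cryptate; fluorescence was read after 1 h. Fifteen concentrations, triplicate.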

[9] = target: Thyrotropin receptor (Homo sapiens) (UniProt P16473); experiment: qHTS assay to identify small molecule antagonists of the thyroid stimulating hormone receptor (TSHR) signaling pathway (AID 1259385; calls by dose curve; note: nearly all actives have a fitted effect of over 20% in size)
Chain of Thyrotropin receptor (Homo sapiens) (P16473 whole entry, looked up): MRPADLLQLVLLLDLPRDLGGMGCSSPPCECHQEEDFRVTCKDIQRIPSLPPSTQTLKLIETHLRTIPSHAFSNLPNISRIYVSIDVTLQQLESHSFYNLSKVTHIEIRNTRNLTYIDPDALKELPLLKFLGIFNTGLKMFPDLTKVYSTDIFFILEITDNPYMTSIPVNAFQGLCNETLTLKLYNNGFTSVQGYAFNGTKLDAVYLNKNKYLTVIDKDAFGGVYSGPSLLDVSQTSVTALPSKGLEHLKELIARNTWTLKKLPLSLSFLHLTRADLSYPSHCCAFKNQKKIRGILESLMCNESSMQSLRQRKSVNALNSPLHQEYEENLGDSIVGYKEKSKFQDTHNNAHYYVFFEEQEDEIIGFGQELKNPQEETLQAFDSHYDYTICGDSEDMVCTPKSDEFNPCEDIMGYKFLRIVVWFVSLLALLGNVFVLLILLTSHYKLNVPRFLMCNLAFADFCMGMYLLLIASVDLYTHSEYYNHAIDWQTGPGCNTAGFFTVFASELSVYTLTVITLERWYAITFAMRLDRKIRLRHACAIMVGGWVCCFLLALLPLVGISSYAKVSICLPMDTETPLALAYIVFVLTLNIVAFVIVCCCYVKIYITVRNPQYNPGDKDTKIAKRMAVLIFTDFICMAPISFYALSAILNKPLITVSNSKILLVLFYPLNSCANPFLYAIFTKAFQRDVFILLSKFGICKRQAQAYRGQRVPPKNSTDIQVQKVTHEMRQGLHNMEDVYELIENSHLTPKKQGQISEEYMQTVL
How it was run: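 TSHR-HEK293 cells were plated and held 18 h at 37C/5% CO2, then given compound plus Ro20-1724 and stimulated with TSH at 1.5 ng/mL final. After 30 min at room temperature, cAMP was detected with cAMP-d2/anti-cAMP-cryptate (1 h) by fluorescence.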

[10] = qHTS assay to identify small molecule agonists of the estrogen receptor alpha (ER-alpha) signaling pathway in the presence of an antagonist - cell viability counter screen (AID 1259386);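 note: series mostly up to about 92 µM; cells exposed to compounds for 22 h at 37 °C before the viability read; nearly all actives have a fitted effect of over 30% in size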
How it was run: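 Fluorescent CellTiter-Fluor viability signal from VM7Luc4E2 cells, with the reagent added during the final hour of a 22hr compound exposure at 37C in the presence of 10.0nM ICI-182,780.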

[11] = target: Progesterone receptor (Homo sapiens) (UniProt P06401); experiment: qHTS assay to identify small molecule agonists of the progesterone receptor (PR) signaling pathway (AID 1346784; calls by dose curve; note: nearly all actives have a fitted effect of over 30% in size)
Chain of Progesterone receptor (Homo sapiens) (P06401 whole entry, looked up): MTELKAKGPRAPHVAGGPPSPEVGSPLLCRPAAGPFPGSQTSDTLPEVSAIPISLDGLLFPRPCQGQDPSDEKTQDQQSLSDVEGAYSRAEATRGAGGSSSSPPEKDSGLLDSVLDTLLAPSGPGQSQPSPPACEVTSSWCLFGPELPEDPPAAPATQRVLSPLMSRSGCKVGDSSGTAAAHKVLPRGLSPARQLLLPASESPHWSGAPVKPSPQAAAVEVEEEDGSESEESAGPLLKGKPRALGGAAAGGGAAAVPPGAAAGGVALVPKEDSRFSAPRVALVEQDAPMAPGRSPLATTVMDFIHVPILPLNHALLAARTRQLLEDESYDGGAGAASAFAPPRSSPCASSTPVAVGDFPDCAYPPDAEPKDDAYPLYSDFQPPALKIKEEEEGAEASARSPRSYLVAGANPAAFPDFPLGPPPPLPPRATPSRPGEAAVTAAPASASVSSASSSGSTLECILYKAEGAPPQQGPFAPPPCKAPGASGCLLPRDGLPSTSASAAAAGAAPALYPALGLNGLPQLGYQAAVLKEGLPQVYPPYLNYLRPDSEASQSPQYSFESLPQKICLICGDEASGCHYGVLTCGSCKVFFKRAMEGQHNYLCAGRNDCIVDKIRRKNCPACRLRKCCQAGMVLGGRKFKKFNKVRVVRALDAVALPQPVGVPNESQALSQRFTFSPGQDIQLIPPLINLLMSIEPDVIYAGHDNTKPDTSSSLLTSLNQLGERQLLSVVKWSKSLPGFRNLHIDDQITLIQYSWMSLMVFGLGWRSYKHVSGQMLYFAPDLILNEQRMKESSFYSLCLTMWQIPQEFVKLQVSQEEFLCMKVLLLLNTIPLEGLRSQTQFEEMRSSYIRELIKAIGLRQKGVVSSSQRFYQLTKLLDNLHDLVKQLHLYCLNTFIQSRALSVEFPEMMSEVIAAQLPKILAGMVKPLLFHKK
How it was run: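 Cells (PR-UAS-bla HEK 293T, GripTite) were plated in assay medium containing 2% charcoal-stripped FBS and incubated 6 hr. Test compounds in DMSO were added for 16 hr at 37C. FRET substrate was then loaded for 2 hr at room temperature before fluorescence reading.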

[12] = target: Progesterone receptor (Homo sapiens) (UniProt P06401); experiment: qHTS assay to identify small molecule antagonists of the progesterone receptor (PR) signaling pathway (AID 1346795; active = well fitted inhibition curve with a large enough effect in the signal ratio in the repeat runs, not every such curve was filed as active; the % refers to the signal ratio)
How it was run: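 Antagonist mode: compounds tested against 1 nM (final) promegestone stimulation in HEK293T cells expressing PR-UAS-bla reporter, 16 hr at 37C, 5% CO2; beta-lactamase activity detected via B/G FRET substrate after 2 hr at room temperature.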

[13] = qHTS assay to identify small molecule antagonists of the progesterone receptor (PR) signaling pathway - cell viability counter screen (AID 1346798); note: series mostly up to about 92 µM; nearly all actives have a fitted effect of over 50% in size
How it was run: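 Counter screen for cytotoxicity: viability of PR-UAS-bla HEK293T cells was measured with CellTiter-Glo luminescence following 16 hr compound exposure in the presence of R5020.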

[14] = qHTS assay to identify small molecule agonists of the progesterone receptor (PR) signaling pathway - cell viability counter screen (AID 1346799; calls by dose curve; note: nearly all actives have a fitted effect of over 45% in size)
How it was run: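 Cells (PR-UAS-bla HEK293T) are plated at 3,000/well in 2% charcoal-stripped FBS medium, rested 6 hr, dosed and incubated 16 hr at 37C. CellTiter-Glo is then added and luminescence measured after 30 min at room temperature.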

[15] = qHTS assay to identify small molecule antagonists of the TGF-beta/Smad signaling pathway - cell viability counter screen (AID 1346824); note: nearly all actives have a fitted effect of over 50% in size
How it was run: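 SBE-bla HEK 293T cells were plated overnight at 37 C, then given compounds in DMSO plus TGF-beta1 (added as 0.25 ng/mL solution) for 5 hr. After the bla read, CellTiter-Glo was added to the same wells and luminescence read after 30 min at room temperature.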

[16] = qHTS assay to identify small molecule agonists of the TGF-beta/Smad signaling pathway - cell viability counter screen (AID 1346829); note: top concentration of the series differs between compounds; nearly all actives have a fitted effect of over 45% in size
How it was run: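 After overnight seating at 37 C and 5% CO2, reporter cells got compounds for 5 hr and FRET substrate for 2 hr; cell viability then came from CellTiter-Glo luminescence.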

[17] = qHTS assay to identify small molecule agonists of the TGF-beta/Smad signaling pathway (AID 1346859; active = well fitted activation curve with a large enough effect in the signal ratio in the repeat runs, not every such curve was filed as active; the % refers to the signal ratio; note: series mostly up to about 77 µM)
How it was run: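 Reporter line: HEK 293T with stably integrated SBE-controlled beta-lactamase. Compound exposure lasts 5 hr at 37 C and 5% CO2; substrate loading follows for 2 hr at room temperature, with emission read at 460 and 530 nm.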

[18] = target: Thyrotropin-releasing hormone receptor (Homo sapiens) (UniProt P34981); experiment: qHTS assay to identify small molecule agonists of the thyrotropin-releasing hormone receptor (TRHR) signaling pathway (AID 1346891; calls by dose curve; note: series mostly up to about 58 µM)
Chain of Thyrotropin-releasing hormone receptor (Homo sapiens) (P34981 whole entry, looked up): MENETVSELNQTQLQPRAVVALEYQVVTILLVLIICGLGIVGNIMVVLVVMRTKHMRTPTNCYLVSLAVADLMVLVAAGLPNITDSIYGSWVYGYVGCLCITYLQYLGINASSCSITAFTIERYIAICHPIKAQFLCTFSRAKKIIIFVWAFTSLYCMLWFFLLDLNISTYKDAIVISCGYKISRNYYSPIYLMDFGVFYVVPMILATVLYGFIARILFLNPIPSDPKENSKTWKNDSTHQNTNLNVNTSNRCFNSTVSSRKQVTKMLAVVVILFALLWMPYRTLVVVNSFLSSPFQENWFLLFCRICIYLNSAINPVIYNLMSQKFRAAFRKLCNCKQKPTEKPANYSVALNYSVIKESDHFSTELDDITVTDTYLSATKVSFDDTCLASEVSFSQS
How it was run: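 Cells: TRHR-Hek293, seeded and incubated 18 h. Dye loading: 2 h at 37 °C. Compound added from DMSO stock by pin tool. Read-out: kinetic calcium fluorescence over 3 min.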

[19] = target: Thyrotropin-releasing hormone receptor (Homo sapiens) (UniProt P34981); experiment: qHTS assay to identify small molecule antagonists of the thyrotropin-releasing hormone receptor (TRHR) signaling pathway (AID 1346877; active = well fitted inhibition curve with a large enough effect in the repeat runs, not every such curve was filed as active; note: series mostly up to about 51 µM)
How it was run: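 In this cell-based calcium flux format, HEK293 cells expressing TRHR received test compound for 5 min before the agonist TRH (1 nM final). Dye loading lasted 2 h at 37 °C.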

[20] = target: Androgen receptor (Homo sapiens) (UniProt P10275); experiment: qHTS assay to identify small molecule agonists of the androgen receptor (AR) signaling pathway in the presence of an antagonist (AID 1259381; calls by dose curve; note: nearly all actives have a fitted effect of over 15% in size)
Chain of Androgen receptor (Homo sapiens) (P10275 whole entry, looked up): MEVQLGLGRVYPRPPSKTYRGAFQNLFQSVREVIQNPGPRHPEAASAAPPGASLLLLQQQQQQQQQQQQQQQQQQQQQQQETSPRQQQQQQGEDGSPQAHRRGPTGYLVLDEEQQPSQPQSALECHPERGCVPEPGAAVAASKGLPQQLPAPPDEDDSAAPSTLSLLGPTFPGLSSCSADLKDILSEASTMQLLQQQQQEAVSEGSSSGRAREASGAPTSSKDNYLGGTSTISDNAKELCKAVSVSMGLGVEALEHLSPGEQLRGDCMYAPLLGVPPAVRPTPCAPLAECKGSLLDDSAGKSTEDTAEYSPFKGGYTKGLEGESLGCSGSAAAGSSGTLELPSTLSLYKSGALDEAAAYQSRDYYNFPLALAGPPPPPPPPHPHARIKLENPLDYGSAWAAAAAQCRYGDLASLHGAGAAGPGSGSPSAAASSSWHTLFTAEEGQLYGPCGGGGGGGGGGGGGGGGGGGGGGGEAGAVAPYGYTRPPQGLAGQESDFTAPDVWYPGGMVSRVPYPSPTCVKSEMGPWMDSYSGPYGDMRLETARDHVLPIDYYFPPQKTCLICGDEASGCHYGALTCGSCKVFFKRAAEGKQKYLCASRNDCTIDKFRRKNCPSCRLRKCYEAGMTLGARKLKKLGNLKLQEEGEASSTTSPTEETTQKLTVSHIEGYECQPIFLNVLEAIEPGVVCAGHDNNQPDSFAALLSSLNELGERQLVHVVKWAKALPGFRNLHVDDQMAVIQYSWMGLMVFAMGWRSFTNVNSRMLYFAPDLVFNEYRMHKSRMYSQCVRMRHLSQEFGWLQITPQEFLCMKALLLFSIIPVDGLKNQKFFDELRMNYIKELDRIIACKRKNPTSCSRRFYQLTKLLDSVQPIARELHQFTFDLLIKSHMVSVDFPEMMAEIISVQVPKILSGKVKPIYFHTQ
How it was run: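 Here, 15-concentration compound series were pin-transferred onto MDA-kb2 MMTV-luciferase cells already dosed with nilutamide (3.0uM final). After 16hr at 37C, ONE-Glo was added and luminescence read 30min later at room temperature.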

Measured: Potency

CCCCCCCCCCCCCC(=O)O
active: [5] 43.1 µM and 61.1 µM
not listed: [19] | [20]
inactive: all other assays above

Nc1cccc(C(F)(F)F)c1
not listed: [20]
inactive: all other assays above

C=CC(C)(C)C
not listed: [18] | [19] | [20]
inactive: all other assays above

O=[N+]([O-])c1cc(C(F)(F)F)ccc1Cl
not listed: [7]
inactive: all other assays above

CCCCC(=O)O
not listed: [20]
inactive: all other assays above

O=[N+]([O-])c1ccccc1C(F)(F)F
59.8 µM (active) and inactive: [7]
not listed: [8]
inactive: all other assays above

CCCCCCCCO
not listed: [18] | [19] | [20]
inactive: all other assays above

Cc1cc(C)cc(O)c1
active: [1] 1090 nM
not listed: [19] | [20]
inactive: all other assays above

CC(C)(CO)CO
not listed: [19]
inactive: all other assays above

CC(C)=CCC/C(C)=C/C=O
not listed: [18] | [19] | [20]
inactive: all other assays above

COCN(COC)c1nc(N(COC)COC)nc(N(COC)COC)n1
not listed: [20]
inactive: all other assays above

O=C(Cl)c1ccc(C(=O)Cl)cc1
not listed: [20]
inactive: all other assays above

C1CCCNCC1
not listed: [19] | [20]
inactive: all other assays above

CCc1cccc(O)c1
not listed: [19] | [20]
inactive: all other assays above

OCC(CO)(CO)CO
not listed: [20]
inactive: all other assays above

O=C1CCCCCCCCCCC1
not listed: [18] | [19] | [20]
inactive: all other assays above
